In PubChem BioAssay one finds composite z-score and z-score data, which are given here for 16 molecules.

The source made the active and inactive calls.

Assay [1] has as its system Plasmodium falciparum Sir2 (PF13_0152, Sir2A). Briefly: Plasmodium falciparum Sir2A binding compounds – biochemical, small-molecule microarray, 635 nm fluorescence, primary screen (AID 1098).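 Further: score merges spot fluorescence intensity with its signal-to-noise ratio.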 The note with it: fluorescence 635 nm, higher = more signal.
A short description of assay [2]: probe aDKK1 binding to arrayed compounds – biochemical, biotinylated probe, 635/667 nm fluorescence, primary screen (AID 1099).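 Further: score merges 667nm spot fluorescence with signal to noise across triplicate slides; reference of the scale not given here.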 The settings on record: small-molecule microarray, higher = more signal.
The nature of assay [3]: probe aCHRDL2 binding to arrayed compounds – biochemical, biotinylated probe, 635/667 nm fluorescence, primary screen (AID 1100). The note with it: small-molecule microarray, higher = more signal.
The nature of assay [4]: change in splice reporter luminescence, either direction, cell-based, HEK293, spliceosome inhibition project, primary screen (AID 1101).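 Further: HEK293 cells carrying a splicing-competent luciferase reporter gene; test concentration not given here.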 The settings on record: HEK293 splicing luciferase reporter, 24 h, higher = more signal, called active from +8 up or from −8 down.
Assay [5] addresses Fibroblast growth factor 10 (Homo sapiens) (UniProt O15520). Briefly: compounds binding fibroblast growth factor 10 – biochemical, small-molecule microarray, 635 nm fluorescence, primary screen (AID 1102). The note with it: FGF10 binding, fluorescence 635 nm, higher = more signal.
Assay [6] deals with glycogen synthase kinase-3 (GSK3A per assay name; protocol says GSK3B). Briefly: compounds binding glycogen synthase kinase-3 – biochemical, small-molecule microarray, 635 nm fluorescence, GSK3A, primary screen (AID 1103). Further: the record names both GSK3A and GSK3B. The settings on record: fluorescence 635 nm, higher = more signal.
Assay [7] deals with Epidermal growth factor receptor (Homo sapiens) (UniProt P00533). Briefly: compounds binding epidermal growth factor receptor – biochemical, small-molecule microarray, 635 nm fluorescence, primary screen (AID 1104).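 Further: score merges 667 nm emission intensity with spot signal to noise over triplicate slides.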 The settings on record: EGFR binding, higher = more signal.
Assay [8] concerns the target Follistatin-related protein 3 (Homo sapiens) (UniProt O95633). Briefly: compounds binding follistatin-related protein 3 – biochemical, small-molecule microarray, 635 nm fluorescence, primary screen (AID 1105).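 Further: score merges emission near 667 nm and signal to noise per printed spot across three slides.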 The settings on record: FSTL3 binding, higher = more signal.
Assay [9] has as its target Dickkopf-related protein 1 (Homo sapiens) (UniProt O94907). Briefly: small molecules binding DKK1 protein – biochemical, small-molecule microarray, 635 nm fluorescence scan, primary screen (AID 1106).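 Further: score merges emission near 667 nm with signal to noise over three replicate slides.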 The settings on record: higher = more signal.
Assay [10] concerns Inhibin beta A chain (activin A). Briefly: small molecules binding activin A – biochemical, small-molecule microarray, 635 nm fluorescence scan, primary screen (AID 1107).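 Further: mouse activin A protein probed at 4.33 µg/mL on printed slides; score merges bound-protein fluorescence near 667 nm with spot signal-to-noise.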 The settings on record: INHBA, higher = more signal.

Fibroblast growth factor 10 (Homo sapiens), sequence (O15520 whole entry, looked up): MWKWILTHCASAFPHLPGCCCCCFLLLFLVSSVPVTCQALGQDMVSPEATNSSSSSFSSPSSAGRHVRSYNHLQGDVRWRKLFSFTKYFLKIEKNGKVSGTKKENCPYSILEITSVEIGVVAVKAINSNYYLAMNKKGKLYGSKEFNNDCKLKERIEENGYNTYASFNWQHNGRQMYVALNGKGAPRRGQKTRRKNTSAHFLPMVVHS
Follistatin-related protein 3 (Homo sapiens), sequence (O95633 whole entry, looked up): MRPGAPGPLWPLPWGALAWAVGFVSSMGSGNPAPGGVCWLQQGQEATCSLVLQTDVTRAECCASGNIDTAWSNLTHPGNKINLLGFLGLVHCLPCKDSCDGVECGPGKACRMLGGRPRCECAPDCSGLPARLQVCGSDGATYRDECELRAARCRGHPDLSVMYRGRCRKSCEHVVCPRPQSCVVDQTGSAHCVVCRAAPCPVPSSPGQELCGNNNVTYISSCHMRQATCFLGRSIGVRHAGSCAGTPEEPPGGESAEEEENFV
Dickkopf-related protein 1 (Homo sapiens), sequence (O94907 whole entry, looked up): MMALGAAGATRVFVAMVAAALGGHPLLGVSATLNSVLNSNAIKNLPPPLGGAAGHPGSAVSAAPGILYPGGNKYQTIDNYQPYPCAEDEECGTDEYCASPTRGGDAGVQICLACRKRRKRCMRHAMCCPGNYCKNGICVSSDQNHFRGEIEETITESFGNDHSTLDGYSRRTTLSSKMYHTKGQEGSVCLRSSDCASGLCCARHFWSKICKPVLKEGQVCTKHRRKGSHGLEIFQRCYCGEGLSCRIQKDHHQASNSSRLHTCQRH
Epidermal growth factor receptor (Homo sapiens), sequence (P00533 whole entry, looked up): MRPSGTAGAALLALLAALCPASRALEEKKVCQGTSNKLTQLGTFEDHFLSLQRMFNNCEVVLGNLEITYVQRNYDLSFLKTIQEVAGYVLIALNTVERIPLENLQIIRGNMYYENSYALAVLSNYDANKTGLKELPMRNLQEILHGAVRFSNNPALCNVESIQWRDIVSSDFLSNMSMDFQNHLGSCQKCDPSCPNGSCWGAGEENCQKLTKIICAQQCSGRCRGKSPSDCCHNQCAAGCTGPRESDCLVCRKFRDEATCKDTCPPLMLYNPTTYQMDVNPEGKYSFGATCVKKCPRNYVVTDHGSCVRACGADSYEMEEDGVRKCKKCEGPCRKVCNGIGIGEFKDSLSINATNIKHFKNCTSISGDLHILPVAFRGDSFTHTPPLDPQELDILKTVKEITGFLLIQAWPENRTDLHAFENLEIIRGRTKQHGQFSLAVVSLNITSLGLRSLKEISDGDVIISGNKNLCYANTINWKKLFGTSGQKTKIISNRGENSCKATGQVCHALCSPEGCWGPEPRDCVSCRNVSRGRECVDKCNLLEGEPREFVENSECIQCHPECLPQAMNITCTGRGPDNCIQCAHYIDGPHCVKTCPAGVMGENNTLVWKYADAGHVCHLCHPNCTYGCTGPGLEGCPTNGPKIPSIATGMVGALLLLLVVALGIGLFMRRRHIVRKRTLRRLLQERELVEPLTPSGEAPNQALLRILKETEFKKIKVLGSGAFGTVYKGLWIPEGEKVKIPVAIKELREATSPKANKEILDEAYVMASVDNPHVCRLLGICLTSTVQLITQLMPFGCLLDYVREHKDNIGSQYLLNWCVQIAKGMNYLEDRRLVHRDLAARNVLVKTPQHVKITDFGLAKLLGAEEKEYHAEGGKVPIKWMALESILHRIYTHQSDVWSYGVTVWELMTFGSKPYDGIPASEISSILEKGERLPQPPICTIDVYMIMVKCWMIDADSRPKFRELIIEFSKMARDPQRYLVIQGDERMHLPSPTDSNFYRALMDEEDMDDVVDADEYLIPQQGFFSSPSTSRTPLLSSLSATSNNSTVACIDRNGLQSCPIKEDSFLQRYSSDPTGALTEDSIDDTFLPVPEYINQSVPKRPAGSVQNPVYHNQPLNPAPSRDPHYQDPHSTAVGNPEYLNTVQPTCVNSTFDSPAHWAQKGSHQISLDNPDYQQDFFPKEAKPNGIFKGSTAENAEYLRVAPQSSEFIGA

With `C[N+](C)(C)CCCCCCNC(=O)[C@H]1C[C@H]2C(=O)NCC(=O)N2[C@H]1c1ccc(O)cc1`, the composite z-score in [1] is 1.51; in [2], -0.34; in [3], -0.592; in [5], 1.35; in [6], 0.846; in assay [7] it was 0.056. For the same molecule, the composite z-score in assay [8] is 1.42; in [9] it was 0.687; in assay [10], -0.253. The z-score in [4] was -0.271 (inactive).
On to `CCCC[C@@H]1C[C@H]1[C@@H](NC(=O)c1ccccc1)c1ccc(C(F)(F)F)cc1`, for which the composite z-score in assay [1] is -0.829; in assay [2], 0.455; in [3], 0.926; in assay [5], -0.896; in [6] it was -1.74; in assay [7], -1.09. Besides, the composite z-score is -0.683 in [8], -0.993 in assay [9] and 0.986 in assay [10]. Besides, the z-score in assay [4] was -0.188 (inactive).
For the molecule `C=CCC(OC(C)=O)[C@@H]1[C@@H](N(Cc2ccc(-c3cccc(C(F)(F)F)c3)o2)C(=O)c2ccc(C)cc2)c2cc(OCCCO)ccc2N1C(=O)c1ccc2ccccc2c1` (stereo not given in full), the composite z-score in [1] is 0.178; in [2] it was -0.149; in [3], 0.155; in assay [5] it was 0.298; in assay [6], -0.461; in [7], -0.0161. In addition, the composite z-score was found to be 0.443 in assay [8], 0.217 in assay [9] and 1.01 in [10]. In assay [4], the z-score was -0.619 (inactive).
`CC(=O)c1ccc(C(O)C2C=CC3C(=O)N(c4ccccc4)C(=O)C3N2Nc2ccc(C#N)cc2)cc1` (stereo not given): the composite z-score in [1] was 0.45; in [2], 0.204; in [3] it was 0.764; in [5], -0.0433; in assay [6], 0.582; in assay [7], 0.262. Moreover, the results for the composite z-score in [8], in assay [9] and in [10] were 0.133, -0.594 and 0.443, respectively. Also, in [4], the z-score was 0.744 (inactive).
With `COCC1=C2[C@@H](CCc3ccccc3)OB(O)C[C@@H]2[C@@H]2C(=O)C=CC(=O)[C@@H]2C1`, the composite z-score in [1] was 0.367; in assay [2], -0.0473; in assay [3] it was -0.0343; in assay [5] it was 0.378; in assay [6], 0.679; in assay [7], 0.149. For the same molecule, the composite z-score was 0.647 in [8], 0.489 in [9] and 0.27 in [10]. Further, the z-score in assay [4] is 1.2 (inactive).
Take `CN1C(=O)C2C=CC(C(O)c3ccc(F)cc3)N(Nc3ccccc3)C2C1=O` (stereo not given): the composite z-score in assay [1] was 1.4; in [2] it was 0.4; in assay [3], 0.902; in assay [5], 0.0186; in assay [6], -0.433; in assay [7], -0.165. In addition, the composite z-score is 0.578 in [8], -0.463 in [9] and 0.623 in assay [10]. In addition, in [4], the z-score is 0.909 (inactive).
`COC(=O)[C@@]1(Cc2ccc(F)cc2)[C@H]2c3cc(C(=O)N4CCCC4)n(CCc4ccc(O)c(O)c4)c3C[C@H]2CN1C(=O)c1ccccc1`: the composite z-score was 0.391 in assay [1]; 1.8 in assay [2]; 1.04 in assay [3]; -0.206 in assay [5]; -1.73 in assay [6]; -0.0942 in assay [7]. Also, the composite z-score in assay [8] was -0.457; in assay [9], -0.359; in assay [10] it was 1.1. Further, the z-score in assay [4] is -2.62 (inactive).
In the case of `NCCCCCNC(=O)[C@@H]1C[C@@H]2C(=O)NCC(=O)N2[C@@H]1c1cccc(OCCO)c1`, the composite z-score in assay [1] worked out at 1.06; in assay [2] it was 0.237; in assay [3], 0.0759; in assay [5] it was 1; in assay [6], 1.26; in assay [7], 0.396. Further, the composite z-score came to 0.669 in [8], 1.05 in assay [9] and 0.732 in assay [10]. Besides, the z-score in [4] was -0.852 (inactive).
For the molecule `[N-]=[N+]=NCc1ccccc1C[C@@]1(C(=O)N2CCOCC2)N=C(c2ccc(OCCCO)cc2)O[C@@H]1c1ccccc1`, the composite z-score in assay [1] stood at 0.511; in assay [2], 0.881; in assay [3] it was 1.18; in [5], 1.03; in assay [6], 1.28; in [7] it was 0.0805. Also, the results for the composite z-score in assay [8], in [9] and in assay [10] were -0.14, -0.519 and 0.686, respectively. Besides, the z-score in assay [4] was -0.691 (inactive).
As for `COc1cc(OC)c(C(O)C2C=CC3C(=O)N(C)C(=O)C3N2NC(=O)OC(C)(C)C)cc1Br` (stereo not given), the composite z-score worked out at 1.07 in assay [1]; 0.993 in assay [2]; 1.15 in [3]; 1.32 in assay [5]; 1.33 in [6]; 0.26 in assay [7]. For the same molecule, the results for the composite z-score in assay [8], in assay [9] and in assay [10] were 1.41, 0.057 and 0.594, respectively. Also, the z-score in assay [4] was 1.51 (inactive).
For `CCCCC(O)C1C=CC2C(=O)N(c3ccccc3)C(=O)C2N1Nc1ccc(C(C)C)cc1` (stereo not given), the composite z-score in assay [1] is 0.562; in [2], -0.109; in [3], 0.214; in assay [5], 1.05; in [6], 1.26; in assay [7], 0.341. Moreover, the composite z-score was found to be 1.04 in [8], 0.223 in assay [9] and 0.63 in assay [10]. Further, in assay [4], the z-score was -0.479 (inactive).
Regarding `COCCCNC(=O)[C@]1(CCS(=O)(=O)c2ccccc2)N=C(c2ccc(OCCCO)cc2)O[C@@H]1c1ccccc1CN=[N+]=[N-]`, the composite z-score in [1] was determined as 1.51; in [2] it was 1.41; in assay [3], 1.26; in [5] it was 1.54; in assay [6] it was 1.32; in [7] it was 0.233. Further, the composite z-score in assay [8] was 1.2; in assay [9], -0.0602; in [10], 0.746. In [4], the z-score is -0.325 (inactive).
With `C=CCOC(=O)[C@H]1[C@@H]2C(=O)O[C@@H](c3ccccc3)[C@@H](c3ccccc3)N2[C@@H](c2ccc(OCCOC(=O)[C@@H]3C[C@@H]4C(=O)N[C@@H](CCCCN(C)C)C(=O)N4[C@@H]3c3ccc(O)cc3)cc2)[C@]12C(=O)Nc1ccccc12`, the composite z-score came out at 0.913 in assay [1]; 0.173 in assay [2]; 0.0016 in assay [3]; 1.03 in assay [5]; 1.32 in [6]; 0.961 in assay [7]. For the same molecule, the composite z-score in assay [8] is 1.43; in [9] it was 1.27; in assay [10] it was -0.471. For the same molecule, in assay [4], the z-score is -0.311 (inactive).
On to `[N-]=[N+]=NCc1ccccc1[C@H]1OC(c2ccc(OCCCO)cc2)=N[C@@]1(CCS(=O)(=O)c1ccccc1)C(=O)N1CCCCC1`, for which the composite z-score in assay [1] was found to be 1.15; in assay [2] it was 1.05; in assay [3] it was 1.42; in [5], 0.644; in [6] it was 1.28; in [7], 0.169. Besides, the figures for the composite z-score in assay [8], in assay [9] and in assay [10] were 0.909, -0.202 and 1.57, respectively. In addition, the z-score in assay [4] is -0.33 (inactive).
In the case of `COC(=O)c1nc2oc1CC[C@@H](CO)NC(=O)N(C)Cc1cnnn1C[C@H](Cc1ccccc1)NC2=O`, the composite z-score in assay [1] is 1.81; in assay [2], -0.148; in [3] it was 0.106; in assay [5], -0.0412; in [6], -1.05; in [7] it was -0.913. Further, the composite z-score was 0.228 in assay [8], -0.682 in [9] and 0.139 in assay [10]. The z-score in assay [4] is -0.495 (inactive).
Take `O=C1O[C@H](c2ccccc2)[C@H](c2ccccc2)N2[C@H]1[C@@H](C(=O)NC[C@H](O)c1ccccc1)[C@]1(C(=O)Nc3ccc(C#CCCO)cc31)[C@H]2c1ccc(OCCO)cc1`: the composite z-score in assay [1] was 1.58; in assay [2], 0.222; in [3], 0.0751; in assay [5], 0.575; in assay [6], 0.739; in assay [7] it was 0.037. In addition, the composite z-score in assay [8] came to 0.701; in assay [9] it was 0.264; in assay [10], 0.503. In addition, the z-score in [4] was 0.613 (inactive).
